Measurements reported in PubChem BioAssay AID1159580 (chemical genetic matrix, 2015).
Several values for one entry are separate records, joined by “and”; a condition that tells them apart may be missing. Equal values may be shown once. Out of some 5,500 compounds screened, about 2,000 (36%) were called active. Inconclusive results (about 18%) are left out. No stated cut-off is given here; in the data, active means normalized growth mostly below about 0.91 (no sharp cut-off); inconclusive means no clear call, values can overlap the other calls; inactive means mostly above about 0.92. The list shows a part of the results.

Assay: chemical genetic growth profiling, strain panel (AID 1159580);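 further: tested at 20 µM; growth read once vehicle control cultures reached saturation at 30 °C; 1 = growth at the plate median or of vehicle wells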
Conditions: S. cerevisiae deletion strains, growth OD

Measured: normalized growth

C=C(C)[C@H]1CC=C(C(=O)O)CC1
active: locus YBR021W, strain FUR4, stronger effect = lower value 0.82 | locus YDL185W, strain tfp1, stronger effect = lower value 0.871 | locus YDR195W, strain ref2 0.844 | locus YGL078C, strain dbp3, stronger effect = lower value 0.804 | locus YGR252W, strain gcn5, stronger effect = lower value 0.606 | locus YHR079C, strain IRE1, stronger effect = lower value 0.703 | locus YIL125W, strain kgd1, stronger effect = lower value 0.78 | locus YJR066W, strain TOR1, stronger effect = lower value 0.747
inactive: locus YAL013W, strain DEP1, stronger effect = lower value 1.01 | locus YAL021C, strain ccr4, stronger effect = lower value 0.968 | locus YAL026C, strain drs2, stronger effect = lower value 0.958 | locus YAL030W, strain snc1, stronger effect = lower value 0.985 | locus YBL061C, strain skt5, stronger effect = lower value 0.986 | locus YBR009C, strain hhf1, stronger effect = lower value 0.939 | locus YBR023C, strain chs3, stronger effect = lower value 0.985 | locus YBR171W, strain sec66, stronger effect = lower value 0.961 | locus YBR229C, strain ROT2, stronger effect = lower value 1.01 | locus YBR231C, strain swc5, stronger effect = lower value 0.939 | locus YBR279W, strain paf1, stronger effect = lower value 0.972 | locus YCL011C, strain gbp2, stronger effect = lower value 0.973 | locus YCL016C, strain dcc1, stronger effect = lower value 0.979 | locus YCL029C, strain bik1, stronger effect = lower value 0.938 | locus YCL061C, strain MRC1, stronger effect = lower value 0.944 | locus YCL069W, strain vba3, stronger effect = lower value 0.984 | locus YCR088W, strain abp1, stronger effect = lower value 0.994 | locus YDL005C, strain med2, stronger effect = lower value 0.97 | locus YDL035C, strain GPR1, stronger effect = lower value 0.926 | locus YDL040C, strain nat1, stronger effect = lower value 0.995 | locus YDL074C, strain BRE1, stronger effect = lower value 0.945 | locus YDL101C, strain DUN1, stronger effect = lower value 0.976 | locus YDL134C, strain PPH21, stronger effect = lower value 0.944 | locus YDL192W, strain arf1, stronger effect = lower value 0.957 | locus YDR001C, strain nth1, stronger effect = lower value 0.986 | locus YDR069C, strain doa4, stronger effect = lower value 0.999 | locus YDR101C, strain arx1, stronger effect = lower value 0.926 | locus YDR137W, strain rgp1, stronger effect = lower value 1.04 | locus YDR159W, strain sac3, stronger effect = lower value 0.94 | locus YDR162C, strain NBP2, stronger effect = lower value 0.989 | locus YDR297W, strain sur2, stronger effect = lower value 0.971 | locus YDR318W, strain mcm21, stronger effect = lower value 0.938 | locus YDR334W, strain swr1, stronger effect = lower value 0.971 | locus YDR335W, strain msn5, stronger effect = lower value 0.975 | locus YDR388W, stronger effect = lower value 0.952 | locus YDR392W, strain spt3, stronger effect = lower value 0.934 | locus YDR502C, strain sam2, stronger effect = lower value 0.926 | locus YEL003W, strain gim4, stronger effect = lower value 0.943 | locus YEL037C, strain rad23, stronger effect = lower value 0.988 | locus YEL061C, strain CIN8 (second series), stronger effect = lower value 0.991 | locus YEL061C, strain CIN8, stronger effect = lower value 1 | locus YER015W, strain faa2, stronger effect = lower value 0.98 | locus YER016W, strain bim1, stronger effect = lower value 0.992 | locus YER110C, stronger effect = lower value 0.925 | locus YER111C, strain swi4, stronger effect = lower value 0.98 | locus YER155C, strain BEM2 (second series), stronger effect = lower value 1 | locus YER155C, strain BEM2, stronger effect = lower value 0.947 | locus YER167W, strain BCK2, stronger effect = lower value 0.978 | locus YFR010W, strain ubp6, stronger effect = lower value 0.978 | locus YGL086W, strain mad1, stronger effect = lower value 0.965 | locus YGL167C, strain pmr1, stronger effect = lower value 0.978 | locus YGL173C, strain kem1, stronger effect = lower value 0.949 | locus YGL227W, strain vid30, stronger effect = lower value 0.975 | locus YGL240W, strain doc1, stronger effect = lower value 0.956 | locus YGL248W, strain PDE1, stronger effect = lower value 0.97 | locus YGL253W, strain hxk2, stronger effect = lower value 0.944 | locus YGR135W, strain pre9, stronger effect = lower value 0.903 | locus YHR013C, strain ard1, stronger effect = lower value 0.993 | locus YHR027C, strain rpn1, stronger effect = lower value 0.96 | locus YHR079C, strain IRE1 (second series), stronger effect = lower value 0.941 | locus YHR094C, strain hxt1, stronger effect = lower value 0.955 | locus YHR129C, strain ARP1, stronger effect = lower value 0.984 | locus YHR142W, strain chs7, stronger effect = lower value 0.96 | locus YHR200W, strain rpn10, stronger effect = lower value 0.961 | locus YIL066C, strain RNR3, stronger effect = lower value 0.963 | locus YIL073C, strain SPO22, stronger effect = lower value 0.978 | locus YIR030C, strain dcg1, stronger effect = lower value 0.961 | locus YJL092W, strain hpr5, stronger effect = lower value 0.983 | locus YJL095W, strain BCK1 (second series), stronger effect = lower value 0.985 | locus YJL115W, strain asf1, stronger effect = lower value 0.983 | locus YJL129C, strain trk1, stronger effect = lower value 0.911 | locus YJL134W, strain LCB3, stronger effect = lower value 0.996 | locus YJL154C, strain vps35, stronger effect = lower value 0.99 | locus YJL164C, strain tpk1, stronger effect = lower value 0.97 | locus YJL166W, strain qcr8, stronger effect = lower value 0.981 | locus YJL168C, strain set2, stronger effect = lower value 0.968 | locus YJL187C, strain SWE1 (second series), stronger effect = lower value 0.955 | locus YJR043C, strain POL32, stronger effect = lower value 0.916 | locus YKL009W, strain mrt4, stronger effect = lower value 0.954
0.997 (inactive) and 0.788 (active): locus YHR030C, strain SLT2, stronger effect = lower value
0.98 (inactive) and 0.786 (active): locus YJL095W, strain BCK1, stronger effect = lower value
